Source: PubChem (several laboratories)
RecA splice inh = Mtb RecA intein splicing inhibitors, primary screen, biochemical, fluorescence, HTS; Protein RecA (Mycobacterium tuberculosis (strain ATCC 25618 / H37Rv)), P9WHJ3; cell-free RecA intein splicing; inhibition, % (concentration not given with the values); actives 0.75% (n = 290,000); in the data active = inhibition above about 30%; inconclusive = no clear call, values can overlap the other calls;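 note: 0% = vehicle wells and 100% = reference inhibitor control wells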
UGM FP inh = M. tuberculosis UGM enzyme inhibitors, primary screen, biochemical, fluorescence polarization, single point; actives 0.06% (n = 320,000); AID 504406, 2011; purified UGM, fluorescence polarization probe displacement; inhibition, % at 10 µM; UDP-galactopyranose mutase (Mycobacterium tuberculosis (strain ATCC 25618 / H37Rv)), …; in the data active = inhibition above about 10%, passing the limit was not always enough; inconclusive = no clear call, values can overlap the other calls
Rv3671c inh = Rv3671c serine protease inhibitors, primary screen, biochemical, fluorescence polarization, M. tuberculosis H37Rv; inhibition, % at 5.96 µM; P9WHR9; actives 0.048% (n = 320,000); in the data active = inhibition above about 38%;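 note: extracellular domain of Rv3671c used as enzyme; 0% = enzyme with DMSO and 100% = no enzyme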
Mtb bLac sens = beta-lactam sensitization of Mtb H37Rv, H37Rv. actives 0.27% (n = 330,000). M. tuberculosis H37Rv growth with meropenem, percent inhibition. inhibition, % at 25 µM. AID 434955, 2010; call rule not given here;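 note: growth measured after seven days incubation then overnight dye step; 0% = bacteria only wells and 100% = bacteria with antibiotic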
Mtb FBA inh = Mtb FBA enzyme inhibitors, primary screen, biochemical, fluorescence, strain H37Rv. Fructose-bisphosphate aldolase (Mycobacterium tuberculosis (strain ATCC 25618 / H37Rv)), …. inhibition, % at 1 µM. purified M. tuberculosis FBA, fluorescence read-out. actives 2.3% (n = 360,000); in the data active = inhibition above about 27%;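 note: 0% = vehicle and 100% = reference inhibitor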
Target sequence (P9WQA3 whole entry, looked up): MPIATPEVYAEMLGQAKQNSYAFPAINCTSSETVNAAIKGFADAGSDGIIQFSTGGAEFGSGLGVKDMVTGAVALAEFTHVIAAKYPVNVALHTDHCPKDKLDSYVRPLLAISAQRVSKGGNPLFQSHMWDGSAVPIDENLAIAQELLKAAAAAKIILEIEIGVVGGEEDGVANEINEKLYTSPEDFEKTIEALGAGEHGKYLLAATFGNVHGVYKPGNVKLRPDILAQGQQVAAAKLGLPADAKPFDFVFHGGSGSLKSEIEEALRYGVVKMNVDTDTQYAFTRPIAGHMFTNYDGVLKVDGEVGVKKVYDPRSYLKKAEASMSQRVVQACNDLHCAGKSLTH
GDH-TPI counter = GDH-TPI coupling enzyme inhibitors, primary screen, artefact control for M. tuberculosis FBA inhibitor project, biochemical, absorbance, full deck; GDH-TPI coupled enzyme counterscreen, NADH absorbance; inhibition, % at 4.8 µM; actives 1.2% (n = 360,000); in the data active = inhibition above about 30%;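 note: 0% = DMSO wells and 100% = wells lacking the enzyme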
* hit, by the source's call; i = inactive; ? = inconclusive; / = no result shown; + = active, no number. Rows were chosen to be rich in hits. Some 4% of all compounds tested hit in one or more screens of this group.

SMILES | RecA splice inh | UGM FP inh | Rv3671c inh | Mtb bLac sens | Mtb FBA inh | GDH-TPI counter
O=c1oc(-c2cccnc2)nc2ccccc12 | 1 | 2 | 2 | -4 | 5 | 1
Nc1nn(-c2ccccc2)nc1C(=O)OCc1ccccc1 | -3 | 0 | -18 | 4 | 177* | 6
CN1CC=C2C(C#N)=C(N)C(C#N)(C#N)C(CCc3ccccc3)C2C1 (stereo unspecified) | -22 | 2 | -7 | -7 | 39* | 0
Oc1ccc(C[C@H]2CNCCN2CC2CCCCC2)cc1 | -1 | -1 | -1 | -6 | 0 | 4
Cc1c2c(n3c(nc4ccccc43)c1C#N)N(CCN(C)C)CC2 | i | 0 | -4 | -2 | + | -2
Cc1cncc(NCc2cccc(Cl)c2)n1 | / | / | / | / | 118* | 4
S=C(NCc1ccco1)Nc1ccc(Cl)cn1 | -1 | -2 | 3 | 3 | 1 | -1
CCCC(=O)Nc1ccc2c(c1)c1ccccc1n2CC | -6 | 1 | 6 | -2 | 3 | 9
Cc1ccc(NC(=O)CN(C)C(=O)CSc2nnc(C)s2)cc1 | / | -2 | 2 | 1 | 2 | 5
CCOC(=O)c1cc2c(=O)n3ccccc3nc2n(CCOC)c1=NC(=O)C(C)(C)C | -194 | -2 | 3 | 9 | + | -8
Cc1ccc(C2=N/C(=C/N3CCOCC3)C(=O)O2)cc1 | 0 | 2 | 9 | -2 | 5 | 38*
CCN(CC)CC(C)(C)C(=O)/C=C/c1ccc(/C=C/C(=O)C(C)(C)CN(CC)CC)cc1 | / | / | / | / | -3 | 59*
CC[C@@H](C)[C@H](NC(=O)Cc1c(C)c2cc3c(C)c(C)oc3c(C)c2oc1=O)C(=O)O | 1 | -2 | -11 | 5 | 1 | 6
Cc1noc(NS(=O)(=O)c2ccc(N/C=C\C(=O)c3ccncc3)cc2)c1C | 1 | 4 | -2 | 1 | -2 | 20
COc1ccc(/C=N/NC(=O)c2cccnc2)cc1COc1ccc(NC(C)=O)cc1 | -1 | -1 | -6 | -4 | -8 | 31*
COc1ccc(CCn2c(=N)c(C(=O)NCCN3CCOCC3)cc3c(=O)n4cccc(C)c4nc32)cc1OC | 2 | -3 | -2 | 9 | 2 | 8
c1ccc(CN2CCC3CC2c2cc(N4CCCCC4)ccc23)cc1 (stereo unspecified) | / | / | / | / | 3 | 8
Cc1ccc(SCc2[nH]nc3c2C(C(C)C)C(C#N)=C(N)O3)cc1 (stereo unspecified) | 7 | 0 | 2 | -1 | -1 | 0
Cc1cc(OCc2cn(CC(=O)c3ccc(O)cc3)nn2)ccc1[N+](=O)[O-] | / | / | / | / | 0 | 41*
CC(CCc1ccccc1)NC(=O)CCNS(=O)(=O)c1ccccc1 (stereo unspecified) | -2 | 0 | 3 | 2 | 0 | 5
O=[N+]([O-])c1cc([N+](=O)[O-])c(Oc2cncc(Cl)c2)cc1NC1CCCCCCC1 | 0 | 0 | -2 | -4 | -1 | 4
NC(=O)c1ccc(-c2ncc(-c3ccccc3)o2)cc1 | -1 | 3 | -10 | ? | / | 20
CCN1CCN(CCC(=O)Nc2ccccc2C)CC1 | 0 | -1 | 5 | 4 | 1 | -2
O=C(N/N=C/c1cccnc1)/C(=C\c1cccs1)NC(=O)c1ccccc1 | 2 | 0 | -3 | -1 | -1 | 47*
Cc1cccn2c(=O)c3cc(S(=O)(=O)c4ccccc4)c(=N)n(Cc4cccnc4)c3nc12 | -4 | 2 | -2 | -5 | 4 | 11
SMILES | RecA splice inh | UGM FP inh | Rv3671c inh | Mtb bLac sens | Mtb FBA inh | GDH-TPI counter
Cc1cc(C)cc(N(CC(=O)NC2CCCC2)C(=O)CCC(=O)Nc2nc(C)cs2)c1 | 1 | 4 | 1 | 4 | 0 | -6
Cc1csc(NC(=O)CSc2nc3[nH]c(=O)cc(O)c3s2)n1 | / | / | / | / | 9 | 32*
COc1cccc(/C=N/NC(=O)c2cc3c(OC)c(OC)ccc3[nH]2)c1OC | -1 | / | / | / | -3 | 33*
Cc1nc2c(C(=O)Nc3ccc(N4CCCC(O)C4)cc3)snc2c(=O)[nH]1 (stereo unspecified) | -2 | -4 | 3 | 0 | -2 | 44*
O=C1N/C(=N\N=C\c2ccc3ncccc3c2)SC1Cc1ccc(SC(F)F)cc1 (stereo unspecified) | -2 | -3 | -5 | 76 | -3 | 7
CCNc1nc(N)c(C(=C(C#N)C#N)c2ccccc2)s1 | -8 | 4 | -5 | -1 | 167* | 23
COc1ccc(-c2nc(CC(=O)O)cs2)cc1OC | 2 | 0 | -2 | 26 | / | /
CC(=O)NC1=C(N2CC2C)C(=O)C(NC(C)=O)=C(N2CC2C)C1=O (stereo unspecified) | / | / | / | / | -4 | 32*
CCCS(=O)(=O)NC(=O)C1(C)CCN(C(=O)c2cc(C)n(C(C)(C)C)n2)C1 (stereo unspecified) | / | / | / | / | -1 | -2
COc1ccc(/C=N/N=C2/NC(=O)C(CC(=O)O)S2)cc1OCc1ccc(Cl)cc1 (stereo unspecified) | -10 | 2 | 3 | 3 | -4 | 57*
O=C(OCc1cn([C@H]2C[C@H](c3ccc(Cl)cc3)N(C(=O)C3CCCCC3)C[C@@H]2O)nn1)c1ccccc1 | / | / | / | / | -1 | 11
CCOC(=O)CNC(=O)CSc1nccn1Cc1ccco1 | -1 | -1 | 5 | -8 | 3 | -10
Cc1ccccc1NCC(=O)N/N=C/c1c(C)c(C(=O)c2ccc(Cl)cc2)n2ccccc12 | 3 | -1 | -1 | -10 | -5 | 32*
CCOCCCNC(=O)c1cc2c(s1)-c1ccccc1SC2 | -6 | 0 | -19 | 6 | -4 | 4
CCOC(=O)c1nc(Nc2ccc(C(=O)O)cc2)c2ccccc2n1 | 3 | -2 | 7 | -8 | -4 | 31*
C(=C\c1ccco1)/C=N/n1cnnc1 | 8 | -2 | 13 | -5 | -8 | 51*
Cn1ccc(C(=O)OCC(=O)Nc2ccccc2Cl)n1 | 1 | / | / | / | 3 | -5
COc1ccc(/C=N/NC(=S)NC2CCS(=O)(=O)C2)cc1OC (stereo unspecified) | 0 | 2 | -9 | 6 | -3 | 41*
